# Shown are actives, neighbours in structure and some others; about 6.6% of the full set was active somewhere.
# FBA Mtb inh: inhibits M. tuberculosis FBA enzyme | P9WQA3 | purified M. tuberculosis FBA, fluorescence read-out | inhibition, % at 1 µM | hit rate 2.3% among 360,000 | AID 588726; in the data active means inhibition above about 27%;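 further: 0% = vehicle and 100% = reference inhibitor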
# Target sequence (P9WQA3 whole entry, looked up): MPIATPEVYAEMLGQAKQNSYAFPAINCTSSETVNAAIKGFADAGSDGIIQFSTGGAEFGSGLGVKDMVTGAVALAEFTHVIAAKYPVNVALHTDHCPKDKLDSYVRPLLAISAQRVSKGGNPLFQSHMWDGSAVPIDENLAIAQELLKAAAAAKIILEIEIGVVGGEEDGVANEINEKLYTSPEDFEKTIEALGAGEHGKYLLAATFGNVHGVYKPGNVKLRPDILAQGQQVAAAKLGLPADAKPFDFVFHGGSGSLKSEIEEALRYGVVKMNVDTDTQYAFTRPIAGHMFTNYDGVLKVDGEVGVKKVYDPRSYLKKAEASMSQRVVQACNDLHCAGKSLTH
# GDH-TPI counter: counter-screen for M. tuberculosis FBA inhibitors: GDH-TPI coupled enzymes; hit rate 1.2% among 360,000; GDH-TPI coupled enzyme counterscreen, NADH absorbance; AID 588335; inhibition, % at 4.8 µM; in the data active means inhibition above about 30%;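 further: 0% = DMSO wells and 100% = wells lacking the enzyme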
# Anthrax LF prot: anthrax lethal factor protease inhibition; P15917; multiplex microsphere protease cleavage assay, LF; hit rate 0.12% among 360,000; inhibition, % at 10 µM; further: plate controls were buffer without enzyme for full effect and enzyme alone for no effect
# BoNT A protease: inhibitors of Botulinum neurotoxin A light chain protease. multiplex microsphere protease substrate cleavage, flow cytometry. inhibition, % at 10 µM. hit rate 0.17% among 360,000. AID 588499; further: plate controls were buffer without enzyme for full effect and enzyme alone for no effect
# Autofluor counter: flagged as autofluorescent in microsphere protease counterscreen | compound autofluorescence counterscreen, microsphere flow cytometry; stronger effect = higher value | fluorescence intensity (no concentration beside the values) | hit rate 3.1% among 360,000; in the data active means fluorescence intensity above about 16000; inconclusive means no clear call, values can overlap the other calls
# BoNT-F LC inh: blocks Botulinum neurotoxin F light chain protease. AID 588497. inhibition, % at 10 µM. Multiplex microsphere protease cleavage assay, flow cytometry. hit rate 0.22% among 360,000; in the data active means inhibition above about 35%, passing the limit was not always enough; inconclusive means no clear call, values can overlap the other calls; further: plate controls were buffer without enzyme for full effect and enzyme alone for no effect
# * hit, by the source's call; ? = inconclusive; . = no result given; + = active, no number. Unless noted, no stated cut-off is given here; in the data, active means inhibition above about 30%; inconclusive means no clear call, values can overlap the other calls; inactive means below that.
SMILES,FBA Mtb inh,GDH-TPI counter,Anthrax LF prot,BoNT A protease,Autofluor counter,BoNT-F LC inh
c1ccc(-c2nc3c(ccc4ccccc43)[nH]2)nc1,16,33*,-6,-1,2958,-3
Cc1ccc(NC(=O)N(Cc2ccc3c(c2)OCO3)Cc2cc3cc4c(cc3[nH]c2=O)OCCO4)cc1,3,8,1,0,3089,1
COc1ccccc1C1C(C(N)=O)=C(C)Nc2ncnn21 (stereo not drawn),4,15,-1,1,16247*,-1
N#CC1(C#N)[C@@H](C(=O)C23CC4CC(CC(C4)C2)C3)C12CCOCC2,1,1,-2,0,2526,0
O=C(NCc1ccc(Cl)cc1)c1ccc(S(=O)(=O)N2CCCCC2)cc1,1,-2,5,2,2821,2
S=C1Cc2ccccc2N1,3,-2,-5,-1,5014,-4
Cc1ccccc1-c1nnc(SCC(=O)N2CCCC2)o1,-1,4,-1,-1,4508,-2
Cc1ccccc1-n1c(=O)n(Cc2ccco2)c(=O)c2[nH]cnc21,1,4,-2,-4,3949,-5
CC1(CC(=O)O)C(=O)N=C2C=CC=CN21 (stereo not drawn),167*,2,1,0,10738,-6
Cc1cc(=O)oc2c3c(cc(OCC(=O)N[C@@H](Cc4ccccc4)C(=O)O)c12)OC(C)(C)CC3,+,22,-6,0,4341,-6
O=C(NC1CCN(Cc2ccccc2)CC1)c1cccc(S(=O)(=O)Nc2ccc(SC(F)F)cc2)c1,3,8,3,-1,4349,-14
CCOc1ccc(C2/C(=C(\O)c3ccc4c(c3)OCCO4)C(=O)C(=O)N2CCN2CCOCC2)cc1OC (stereo not drawn),0,34*,-3,0,5838,-5
CCSc1nnc(-c2cccnc2)n1-c1ccc(Cl)c(C)c1,1,2,-8,6,17981*,8
Cc1cc(=O)[nH]c(SCCCOc2ccccc2Cl)n1,-1,-5,-1,-2,20446*,-1
Cc1cccc(Oc2ccccc2NC(=O)C2=COCCO2)c1,1,1,-3,-1,3389,-8
O=C(CCCN1C(=O)c2ccccc2C1=O)N1CCCCC1,1,4,4,1,4870,11
O=S(=O)(NCC(c1ccccc1)N1CCNCC1)c1ccc(Cl)cc1 (stereo not drawn),3,-10,-2,-2,21805*,-7
COc1ccc(/C=C/C(=O)N[C@H](C(=O)O)C(C)C)cc1,-2,6,-3,0,4493,-5
N#Cc1ccc(-c2ccc(F)cc2)nc1Oc1ccc(F)cc1,-1,1,-3,2,21827*,1
COc1cccc(Oc2c(C)oc3c(CN4CCCCC4)c(O)ccc3c2=O)c1,179*,22,-3,0,4801,-4
O=C(CSc1nnc(Cc2cccs2)n1Cc1ccco1)Nc1cc(Cl)cc(Cl)c1,0,8,-5,0,5800,-4
Cc1cc(C)cc(N(C(=O)Cc2cccs2)C(C(=O)NC2CCCCC2)c2ccccn2)c1 (stereo not drawn),-1,4,-1,?,23274*,-2
CCOC(=O)c1c(C)[nH]c(C(=O)OCc2ccccc2)c1C,5,-1,1,-2,6722,-18
CCOc1ccc(NC(=O)COC(=O)Cn2cnnn2)cc1OCC,0,-5,-1,0,23264*,-3
CCC(=O)N1CCc2cc(OC)c(OC)cc2C1COc1ccc(C(=O)OC)cc1 (stereo not drawn),-1,-8,-1,-2,21370*,-3
SMILES,FBA Mtb inh,GDH-TPI counter,Anthrax LF prot,BoNT A protease,Autofluor counter,BoNT-F LC inh
COc1ccc(CC(=O)NCc2cccs2)cc1,4,-7,3,0,8485,11
COc1ccc(OC)c(S(=O)(=O)NCc2ccccc2)c1,-2,14,-3,-1,16582*,-6
COc1ccc(-c2cc(C(F)(F)F)nc(SCC(=O)N(C)Cc3cn(C)nc3C)n2)cc1OC,13,41*,-1,-1,2200,-16
COC(=O)Cn1c2ccc(F)cc2c2nc(C)sc21,-1,23,0,-1,22219*,-3
COc1ccc(CCNC(=O)C2CCN(C(=O)c3ccc(Br)cc3)CC2)cc1,-1,9,-11,-1,3554,?
Cc1ccc2nc(-c3cc(-c4ccccc4)no3)cn2c1,11,7,16,0,3362,?
O=C(OCc1ccccc1Cl)c1ccccc1C(=O)c1ccccc1,1,6,-4,1,22408*,0
CCOC(=O)N1CCc2c(sc3nc4n(c(=O)c23)N=C(C)CS4)C1,10,31*,-4,0,2136,-2
C=CCNC(=S)Nc1ccccc1,0,1,-5,1,9515,0
C[C@H](CO)N1C[C@H](C)[C@H](CN(C)S(=O)(=O)c2ccc3ccccc3c2)OCc2cnnn2CCCC1=O,1,12,1,0,3801,0
Cc1ccc2c(c1)N(CC(=O)NCCc1c[nH]c3ccccc13)C(=O)CO2,5,4,-3,-2,23441*,-2
CCNC(=S)NNC(=O)c1cc(-c2cccc(OC)c2)nc2ccccc12,-1,0,-1,0,2082,0
O=S(=O)(c1ccc(N2CCC(c3ccc(Cl)cc3)=N2)cc1)N(CCO)CCO,+,32*,?,-1,?,10
COc1cc(OC)nc(NC2OC(=O)c3ccccc32)n1 (stereo not drawn),-6,4,-5,-2,16622*,-5
Cn1nc(-c2ccccc2)c2ncc(C(F)(F)F)cc21,28*,6,7,0,3676,7
Oc1ccc2ccccc2c1C1Nc2cccc3cccc(c23)N1,-6,-2,-7,-1,23653*,-10
COC(=O)Nc1sc2c(c1C(=O)NCc1ccco1)CCC2,1,7,-2,?,20826*,1
Cc1ccc(C(=O)NCc2ccccc2CN2CCCC2)cc1S(=O)(=O)N1CCOCC1,-4,-8,-2,-2,6450,-3
COc1cccc(C(=O)NCCS(=O)(=O)N2CCN(c3ccccc3)CC2)c1OC,1,6,0,0,2826,2
Cc1ccc(C(=O)NCCc2ccc(F)cc2)s1,8,1,-1,1,3464,3
COc1ccc(CCNC(=O)CSc2nc3ccccc3o2)cc1OC,1,-1,-1,-3,23875*,-6
CCC12OC(=N)C(C#N)(C1C)C(C#N)(C#N)C(c1ccccc1)O2 (stereo not drawn),144*,17,2,2,10641,-1

# Screens (PubChem)
